Test results reported in the supplement of paper PMC10338343.
± gives the standard deviation. Whole data set: some 6,600 sequences, median “pre-steady-state target cleavage rate” near 0.07, cut for the highest 2% near 0.72. What follows is part of a selection rich in the highest values, with near analogues and random picks from the rest.

What follows are sequences tested on MIWI (PIWIL1) piRISC loaded with Kctd7 piRNA (30 nt) (assay: pre-steady-state target cleavage rate (min^-1); MIWI and MILI are mouse PIWI proteins and EfPiwi is from a freshwater sponge; tags in brackets are library labels; higher = faster piRNA-guided slicing of the target). Details: guide: Kctd7 piRNA 5'p-UGUUAAUCUCUCAGAGAAGGUGACAGUGAU; auxiliary factor: 500 nM mouse GTSF1.
Method in brief: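 Cleave-'n-Seq used a transcribed, DNA-blocked target RNA library at 0.1 nM and active affinity-purified piRISC with one synthetic guide at 1 nM, with or without 500 nM GTSF1 partner protein, in HEPES–potassium acetate buffer at 33 °C for 0–8 or 0–960 min. Uncleaved targets were sequenced and normalised to depth and to weakly complementary targets, and three trials were pooled with k3 capped at 0.0001 min^-1. The pre-steady-state cleavage rate was estimated by a burst-and-steady-state fit.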

Sequence	pre-steady-state target cleavage rate
UAGUGACACACCUUCUCAGAGUGAUUAACA	0.00558 ± 0.0037
UAGACUGUCAUCUUCUCUGAGAGAUUAACA	0.848 ± 0.051
UACACGUGUCACCUUCUCUGAGAGAUUAACA	0.563 ± 0.026
UACACUGUCACCUUGUCUGAGAGAUUUACA	0.989 ± 0.19
AUCCUGUCACCUUCUCUGAGAGAUUAACA	0.744 ± 0.052
AUCACUGUCACCUUGUCUGAGAGAUUUACA	0.799 ± 0.14
UAGUGACUCACCUUCUCUGACACAUUAACA	0.00928 ± 0.0035
UAGAGAGUCACCUUCUCUGAGAGAUUAACA	0.797 ± 0.035
UUCACUGUCACCUUCUCUGAGAGUUUAUCA	0.27 ± 0.061
UACCUGUCACCUUCUCUGAGAGAUUAACA	0.773 ± 0.051
AUCACUGGCACCUUCUCUGAGAGAUUAACA	0.724 ± 0.17
UAGACUGUCACCUUCUCUGAGAGAUUAACCA	0.648 ± 0.054
UAGUCUUUCACCUUCUCUGAGAGAUUAACA	0.265 ± 0.015
UAGACUGUCACUUUCUCUGAGAGAUUAACA	0.8 ± 0.043
UAGACUGUCACGUUCUCUGAGAGAUUAACA	0.671 ± 0.042
UAGUGACUCACCUUCUCAGAGAGAUAAACA	0.027 ± 0.0057
UUGACUGUCUCCUUCUCUGAGAGAUUAACA	0.746 ± 0.04
UAGACUGUCACCAUCUCUGAGAGAUUAACA	0.741 ± 0.052
UAGUCUGUCAACUUCUCUGAGAGAUUAACA	0.593 ± 0.024
UUCACUGUCAACCUUCUCUGAGAGAUUAACA	0.271 ± 0.019
UAGUGACACACCAUCUCUGAGAGAAUAACA	0.0218 ± 0.0057
AUCACUGUCACCUUCUCUGAGAGAUUUUGA	0.0948 ± 0.023
AUCACUGUCACCUGCUCUGAGAGAUUAACA	0.673 ± 0.026
UACACUGUCCACCUUCUCUGAGAGAUUAACA	0.496 ± 0.038

Sequence	pre-steady-state target cleavage rate
UUCACAGUCACCUUCUGUGAGAGAUUAACA	0.363 ± 0.035
UAGUCUGUCACCUUCGCUGAGAGAUUAACA	0.416 ± 0.035
AUCACUGUCACCUUCUCUGAGAGAUUAACC [g2:g30:cont:t1C]	0.387 ± 0.032
UUCGCUGUCACCUUCUCUGAGAGAUUAACA	0.626 ± 0.04
UAGUCUGUCACCUUCUGUCAGAGAUUAACA	0.01 ± 0.0034
UAGUGACAGUGGAUCUCUGAGAAAUUAACA	< 0.0001
UAGUCGUCACCUUCUCUGAGAGAUUAACA	0.7 ± 0.049
UACACUGUGACCUUGUCUGAGAGAUUAACA	0.0711 ± 0.013
UACACUGACACCUUCUCUGUGAGAUUAACA	0.181 ± 0.019
UAGUGACAGACCUUCUCUGAGACAUUAACA	0.039 ± 0.0076
UUCACCGUCACCUUCUCUGAGAGAUUAACA	0.698 ± 0.03
UAGUGACAGUCCCUUCUCUGAGAGAUUAACA	0.611 ± 0.046
UAGACUGUCGACCUUCUCUGAGAGAUUAACA	0.121 ± 0.013
UAGUCUGUCACCGUUCUCUGAGAGAUUAACA	0.651 ± 0.041
UACACUGUCACCUCUCUGAGAGAUUAACA	0.5 ± 0.035
CUCACUGUCACCUUCUCUGAGAGAUUAACA	0.714 ± 0.031
AUCACUGUCACCUUCACUGAGUGAUUAACA	0.0332 ± 0.007
AAGACUGUCACCUUCUCUGAGAGAUUAAGA	0.238 ± 0.037
UACACUGUCACCUUCUCCUGAGAGAUUAACA	0.115 ± 0.043
UAGACUGUCACCUUGUCUGAGAGAUUUACA	0.659 ± 0.12
UUCACUCGUCACCUUCUCUGAGAGAUUAACA	0.78 ± 0.042
UAGUGUGUGACCUUCUCUGUGAGAUUAACA	0.206 ± 0.016
UUCACAGUCACCUUCUCUGAGAGAUUAAGA	0.137 ± 0.027
UAGUGACAGACCUUCUCUGUGAGUUUAACA	0.0139 ± 0.0037

Sequence	pre-steady-state target cleavage rate
UAGUGACAGACCUUACUCUGAGAGAUUAACA	0.0198 ± 0.0041
UAGUCUGUCACCUUCUCUGAGUGAUUUACA	0.0221 ± 0.0058
AUCACUGUCACCUUGUCUGAGAGUUUAACA	0.745 ± 0.15
UUCACUUGUCACCUUCUCUGAGAGAUUAACA	0.63 ± 0.09
AUCACUGAGACCUUCUCUGAGAGAUUAAGA	0.17 ± 0.033
AUUCACUGUCACCUUCUCUGAGAGAUUAACA	0.737 ± 0.036
UAGUGACUCACCCUCUCUGAGAGAUUAACA	0.415 ± 0.045
UAGUGUGUCUCCUUCUCUGACAGAUUAACA	0.386 ± 0.03
UUCACUGUCACAUUCUCUGAGAGAUUAACA	0.682 ± 0.031
UAGUGUGUCACCUUCUCUGAGAGUUUAUCA	0.232 ± 0.056
UAGUCUGUCACAUUCUCUGAGAGAUUAACA	0.607 ± 0.03
UUCUCUGUCACCUUCACUGAGAGAUUAACA	0.392 ± 0.021
AUCACUGACACCUUCUCUGAGAGUUUAACA	0.644 ± 0.16
UAGUCUGUCACCUUCUCUGAGUGAUUAUCA	0.015 ± 0.0044
UUCUCUGUCACCAUCUCUGAGAGAUUAACA	0.514 ± 0.023
UAGUGUGUCACCAUCUCUGAGAGAUUAACA	0.609 ± 0.037
AAUCACUGUCACCUUCUCUGAGAGAUUAACA	0.81 ± 0.043
UGCACUGUCACCUUCUCUGAGAGAUUAACA	0.726 ± 0.039
UAGACUGUCAGCCUUCUCUGAGAGAUUAACA	0.231 ± 0.024
AUCACUGUCACCUGUCUCUGAGAGAUUAACA	0.651 ± 0.038
UACAGUGUCAGCUUCUCUGAGAGAUUAACA	0.622 ± 0.028
UAGAGUGACACCUUCUCUGAGAGAUUAACA	0.55 ± 0.023
UAGUGACUCACCUUCUGUGAGAGAUUAAGA	0.088 ± 0.02
AUCACUGCCACCUUCUCUGAGAGAUUAACA	0.773 ± 0.044

Sequence	pre-steady-state target cleavage rate
UAGACUGUCACCUUUUCUGAGAGAUUAACA	0.732 ± 0.034
UUCACUGUGCACCUUCUCUGAGAGAUUAACA	0.606 ± 0.05
UAGUGACACACCAUCUCUGAGAGAUUAACA	0.274 ± 0.027
UAGUGACACACCAACUCUGAGAGAUUAACA	0.0222 ± 0.0043
UAGUGACUCACCUUCUCUGAGAGAUUAAGA	0.194 ± 0.031
UACCCUGUCACCUUCUCUGAGAGAUUAACA	0.638 ± 0.034
ACUCACUGUCACCUUCUCUGAGAGAUUAACA	0.781 ± 0.054
AUGACUGUCACCUUCUCUGAGAGAUUAAGA	0.205 ± 0.028
UAGUGUGUCACCUUCUCUGAGACUUUAUGA	0.00826 ± 0.0044
AUCACUGUCGACCUUCUCUGAGAGAUUAACA	0.172 ± 0.017
AUCAUCUGUCACCUUCUCUGAGAGAUUAACA	0.74 ± 0.035
UUCACUGUCACCUUCUCUGAGCGAUUAACA	0.13 ± 0.0091
UAGUGACAGUCCUUCUCUGAGAGAUUAAACA	0.0368 ± 0.0052
UACACAGUCACGUUCUCUGAGAGAUUAACA	0.679 ± 0.035
UAGUGACUCACCUUCUUUGAGAGAUUAACA	0.196 ± 0.021
AUCAGCUGUCACCUUCUCUGAGAGAUUAACA	0.792 ± 0.043
UAGACUGUCACCAUUCUCUGAGAGAUUAACA	0.792 ± 0.055
UAGUGACUGCACCUUCUCUGAGAGAUUAACA	0.77 ± 0.05
UUCACUGUCUACCUUCUCUGAGAGAUUAACA	0.208 ± 0.022
UAGUCGGUCACCUUCUCUGAGAGAUUAACA	0.73 ± 0.037
UAGACUGUCACCUCUCUCUGAGAGAUUAACA	0.409 ± 0.044
AUCACUCACACCUUCUCUGAGAGAUUAACA	0.587 ± 0.027
UACACUGUCACCGUUCUCUGAGAGAUUAACA	0.586 ± 0.03
UACACUGUCGACCUUCUCUGAGAGAUUAACA	0.229 ± 0.026

Sequence	pre-steady-state target cleavage rate
UUCACUGUCACCUUCUCUGUGAGAUUAUCA	0.106 ± 0.025
AUCUGAGUCACCUUCUCUGAGAGAUUAACA	0.652 ± 0.053
UUCUCUGUCACCUUCUCUGAGAGAUAUUGA	0.0992 ± 0.024
UUCUCUGUCACCUUCUCUGAGAGUUUAACA	0.517 ± 0.07
UUCACUGUCGCCUUCUCUGAGAGAUUAACA	0.665 ± 0.043
UAGUGACAGACCUUCACUGAGAGAUAAACA	0.0224 ± 0.007
UAGACUGUCACCUUCUGUGAGAGAUAUUGA	0.0117 ± 0.004
UUCACUGUCACCAUCUCUGAGAGAUUAAGA	0.134 ± 0.025
UAGUCUGUCACCUCUCUCUGAGAGAUUAACA	0.481 ± 0.032
AUCACUGUACCUUCUCUGAGAGAUUAACA	0.769 ± 0.051
UAGACUGUCAACUUCUCUGAGAGAUUAACA	0.726 ± 0.049
UAGUGACACACCUUCACUGAGAGAAUAACA	0.0335 ± 0.0091
UAGACUAGUCACCUUCUCUGAGAGAUUAACA	0.756 ± 0.049
UAGACUGUGCACCUUCUCUGAGAGAUUAACA	0.651 ± 0.048
UUCACUGUCAGCUUCUCUGAGAGAUUAUCA	0.24 ± 0.027
UAGUCUGUCACCUUCUCUGAGAGAUAUUCA	0.211 ± 0.045
UAGUGACUCCACCUUCUCUGAGAGAUUAACA	0.415 ± 0.04
AACACUGUCUCCUUCUCUGAGAGAUUAACA	0.738 ± 0.039
AUCACUGUAACCUUCUCUGAGAGAUUAACA	0.651 ± 0.03
UUCACUGUCACCUUGUCUGAGAGUUUAACA	0.422 ± 0.077
UACAGUGUCACCUUCUCUGAGUGAUUAACA	0.0377 ± 0.0077
UAGACUGCACCUUCUCUGAGAGAUUAACA	0.698 ± 0.046
UAGUGACUCACCAUCUCUGAGAGUUUAACA	0.173 ± 0.035
UAGUGACAGACCUUCUCUGUGACAUUAACA	0.00672 ± 0.0033

Sequence	pre-steady-state target cleavage rate
UAGUGACAGUGCUUCACUGAGAGAUUAACA	0.00805 ± 0.0033
UAGUGAGUCACCUUCUCUGAGUCUUUAAGA	0.00546 ± 0.0039
UAGUGACUCUGCUUCUCUGAGAGAUUAACA	0.00843 ± 0.0019
UAGUGACUCACCUUCUCUGAGAGGAUUAACA	0.172 ± 0.015
UAGUGACUCUACCUUCUCUGAGAGAUUAACA	0.122 ± 0.014
UACUCUGUCACCUUCUCUGAGAGUUUAACA	0.781 ± 0.098
AUCACUGUCACGUUCUCUGAGAGAUUAACA	0.821 ± 0.043
UUCAGCUGUCACCUUCUCUGAGAGAUUAACA	0.681 ± 0.037
UUGCACUGUCACCUUCUCUGAGAGAUUAACA	0.781 ± 0.045
UAGUGAGUCACCUUGCUCUGAGAGAUUAACA	0.332 ± 0.07
UAGACCUGUCACCUUCUCUGAGAGAUUAACA	0.652 ± 0.043
AUCACUGUCACCUUCACUGAGACAUUAACA	0.252 ± 0.024
UAGUGAGUCACCUUAUCUGAGAGAUUAACA	0.363 ± 0.02
AUCACUUGUCACCUUCUCUGAGAGAUUAACA	0.754 ± 0.12
AUCACUGUCACCUUGCUCUGAGAGAUUAACA	1.1 ± 0.18
UACACUGUCACCUCCUCUGAGAGAUUAACA	0.731 ± 0.026
AGUCACUGUCACCUUCUCUGAGAGAUUAACA	0.833 ± 0.057
AUCACUGUCAACCUUCUCUGAGAGAUUAACA	0.269 ± 0.021
UAGUCUGUCUCCAUCUCUGAGAGAUUAACA	0.509 ± 0.034
AUCACUGUCAGCUUCUCUGUGAGAUUAACA	0.237 ± 0.013
UUCACUGUCACUUUCUCUGAGAGAUUAACA	0.691 ± 0.026
UAGUGACACACCUUCACUGAGACAUUAACA	0.17 ± 0.029
UAGUCUGUCACCUUCACUGAGAGAUUAACA	0.39 ± 0.02
AUCACUGUCACCUUGACUGAGAGAUUUUGA	0.839 ± 0.22
